# This is one part of a sample in which the strongest signals are shown more often than they occur.
# B1: Clec2 (Mus musculus), Q9JL99 (protein)
# chain: MQDEDGYITLNIKPRKQALSSAEPASSWWRVMALVLLISSMGLVVGLVALGIMSVTQQKYLLAEKENLSATLQQLAKKFCQELIRQSEIKTKSTFEHKCSPCATKWRYHGDSCYGFFRRNLTWEESKQYCTEQNATLVKTASQSTLDYIAERITSVRWIGLSRQNSKKDWMWEDSSVLRKNGINLSGNTEENMNCAYLHNGKIHPASCKERHYLICERNAGMTRVDQLL
# Experiments:
# Assay in all cases: glycan array binding signal (z-score within array); higher = stronger binding
# Conditions in all cases: glycan notation: IUPAC condensed, linker removed
# [1] = biological target: Fuc(a1-2)Gal(b1-3)GalNAc(b1-3)Gal
# Procedure, shortened: (§1)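 Columns mapping to the same glycan were averaged after glycan names were converted to IUPAC-condensed notation. The data come from 3228 arrays in the Consortium for Functional Glycomics database, limited to those with an available protein sequence. Binding is reported as a within-array Z-score averaged across arrays of one protein sequence and across linkers.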
# [2] = biological target: Fuc(a1-2)Gal(b1-4)Fuc(a1-3)]GlcNAc(b1-2)Man(a1-3)[Fuc(a1-2)Gal(b1-4)[Fuc(a1-3)]GlcNAc(b1-2)Man(a1-6)]Man(b1-4)GlcNAc(b1-4)GlcNAc
# Procedure, shortened: as §1
# [3] = biological target: Fuc(a1-2)[Gal(a1-3)]Gal(b1-4)GlcNAc(b1-3)GalNAc
# Procedure, shortened: as §1
# [4] = biological target: Fuc(a1-2)[GalNAc(a1-3)]Gal(b1-3)GalNAc(a1-3)[Fuc(a1-2)]Gal(b1-4)GlcNAc
# Procedure, shortened: as §1
# [5] = biological target: Fuc(a1-2)[GalNAc(a1-3)]Gal(b1-4)GlcNAc(b1-3)Gal(b1-4)GlcNAc(b1-3)Gal(b1-4)GlcNAc
# Procedure, shortened: as §1
# [6] = biological target: Fuc(a1-3)[Gal(b1-4)]GlcNAc(b1-2)Man
# Procedure, shortened: as §1
# Gal(a1-3)Gal(b1-3)GlcNAc = biological target: Gal(a1-3)Gal(b1-3)GlcNAc
# Procedure, shortened: as §1
# [7] = biological target: Gal(a1-3)Gal(b1-4)[Fuc(a1-3)]GlcNAc(b1-2)Man(a1-3)[Gal(a1-3)Gal(b1-4)[Fuc(a1-3)]GlcNAc(b1-2)Man(a1-6)]Man(b1-4)GlcNAc(b1-4)GlcNAc
# Procedure, shortened: as §1
# [8] = biological target: Gal(b1-3)GalNAc(a1-3)[Fuc(a1-2)]Gal(b1-4)GlcNAc
# Procedure, shortened: as §1
# [9] = biological target: Gal(b1-3)GlcNAc(b1-2)Man(a1-3)[Gal(b1-3)GlcNAc(b1-2)Man(a1-6)]Man(b1-4)GlcNAc(b1-4)[Fuc(a1-6)]GlcNAc
# Procedure, shortened: as §1
# [10] = biological target: Gal(b1-3)GlcNAc(b1-3)Gal(b1-4)Glc
# Procedure, shortened: as §1
# [11] = biological target: Gal(b1-3)GlcNAc(b1-3)Gal(b1-4)GlcNAc(b1-6)[Gal(b1-3)GlcNAc(b1-3)]Gal(b1-4)Glc
# Procedure, shortened: as §1
# [12] = biological target: Gal(b1-3)GlcNAc(b1-3)Gal(b1-4)[Fuc(a1-3)]GlcNAc(b1-6)[Gal(b1-3)GlcNAc(b1-3)]Gal(b1-4)Glc
# Procedure, shortened: as §1
# [13] = biological target: Gal(b1-3)[Fuc(a1-4)]GlcNAc(b1-2)Man
# Procedure, shortened: as §1
# [14] = biological target: Gal(b1-4)GlcNAc(b1-2)Man(a1-3)Man(b1-4)GlcNAc(b1-4)GlcNAc
# Procedure, shortened: as §1
# [15] = biological target: Gal(b1-4)GlcNAc(b1-2)Man(a1-3)[GlcNAc(b1-4)][Gal(b1-4)GlcNAc(b1-2)Man(a1-6)]Man(b1-4)GlcNAc(b1-4)GlcNAc
# Procedure, shortened: as §1
# [16] = biological target: Gal(b1-4)GlcNAc(b1-3)Gal(b1-4)GlcNAc(b1-3)Gal(b1-4)GlcNAc(b1-3)Gal(b1-4)GlcNAc(b1-2)Man(a1-3)[Gal(b1-4)GlcNAc(b1-3)Gal(b1-4)GlcNAc(b1-3)Gal(b1-4)GlcNAc(b1-3)Gal(b1-4)GlcNAc(b1-2)Man(a1-6)]Man(b1-4)GlcNAc(b1-4)GlcNAc
# Procedure, shortened: as §1
# Gal3S(b1-4)Glc6S = biological target: Gal3S(b1-4)Glc6S
# Procedure, shortened: as §1
# [17] = biological target: Gal3S(b1-4)[Fuc(a1-3)]Glc6S
# Procedure, shortened: as §1
# Gal3S6S(b1-4)GlcNAc6S = biological target: Gal3S6S(b1-4)GlcNAc6S
# Procedure, shortened: as §1
# Gal6P(b1-4)GlcNAc = biological target: Gal6P(b1-4)GlcNAc
# Procedure, shortened: as §1
# Gal6S(b1-3)GlcNAc6S = biological target: Gal6S(b1-3)GlcNAc6S
# Procedure, shortened: as §1
# [18] = biological target: GalNAc(b1-3)Gal(a1-4)Gal(b1-4)GlcNAc
# Procedure, shortened: as §1
# GalNAc(b1-4)Gal(b1-4)Glc = biological target: GalNAc(b1-4)Gal(b1-4)Glc
# Procedure, shortened: as §1
# [19] = biological target: GlcNAc(a1-4)Gal(b1-4)GalNAc
# Procedure, shortened: as §1
# [20] = biological target: GlcNAc(a1-4)Gal(b1-4)GlcNAc(b1-3)Gal(b1-4)GlcNAc
# Procedure, shortened: as §1
# [21] = biological target: Man(a1-2)Man(a1-2)Man(a1-6)[Man(a1-3)]Man
# Procedure, shortened: as §1
# Neu5Ac(a2-3)Gal = biological target: Neu5Ac(a2-3)Gal
# Procedure, shortened: as §1
# [22] = biological target: Neu5Ac(a2-3)Gal(b1-3)GlcNAc(b1-2)Man(a1-3)[Neu5Ac(a2-3)Gal(b1-3)GlcNAc(b1-2)Man(a1-6)]Man(b1-4)GlcNAc(b1-4)GlcNAc
# Procedure, shortened: as §1
# [23] = biological target: Neu5Ac(a2-3)Gal(b1-4)GlcNAc(b1-2)[Neu5Ac(a2-3)Gal(b1-4)GlcNAc(b1-4)]Man(a1-3)[GlcNAc(b1-4)][Neu5Ac(a2-3)Gal(b1-4)GlcNAc(b1-2)[Neu5Ac(a2-3)Gal(b1-4)GlcNAc(b1-6)]Man(a1-6)]Man(b1-4)GlcNAc(b1-4)GlcNAc
# Procedure, shortened: as §1
# [24] = biological target: Neu5Ac(a2-3)Gal(b1-4)[Fuc(a1-3)]GlcNAc(b1-3)GalNAc
# Procedure, shortened: as §1
# [25] = biological target: Neu5Ac(a2-3)Gal6S(b1-4)GlcNAc
# Procedure, shortened: as §1
# [26] = biological target: Neu5Ac(a2-3)[GalNAc(b1-4)]Gal(b1-4)Glc
# Procedure, shortened: as §1
# [27] = biological target: Neu5Ac(a2-6)Gal(b1-4)GlcNAc(b1-2)Man(a1-3)[GlcNAc(b1-2)Man(a1-6)]Man(b1-4)GlcNAc(b1-4)GlcNAc
# Procedure, shortened: as §1
# [28] = biological target: Neu5Ac(a2-6)Gal(b1-4)GlcNAc(b1-2)Man(a1-6)[Gal(b1-4)GlcNAc(b1-2)Man(a1-3)]Man(b1-4)GlcNAc(b1-4)GlcNAc
# Procedure, shortened: as §1
# [29] = biological target: Neu5Ac(a2-6)Gal(b1-4)GlcNAc(b1-3)Gal(b1-4)GlcNAc(b1-3)Gal(b1-4)GlcNAc(b1-2)Man(a1-3)[Neu5Ac(a2-6)Gal(b1-4)GlcNAc(b1-3)Gal(b1-4)GlcNAc(b1-3)Gal(b1-4)GlcNAc(b1-2)Man(a1-6)]GalNAc
# Procedure, shortened: as §1
# [30] = biological target: Neu5Ac(a2-6)Gal(b1-4)GlcNAc(b1-6)[Gal(b1-3)GlcNAc(b1-3)]Gal(b1-4)Glc
# Procedure, shortened: as §1
# [31] = biological target: Neu5Ac(b2-6)Gal(b1-4)GlcNAc
# Procedure, shortened: as §1
# [32] = biological target: Neu5Gc(a2-3)Gal(b1-3)GlcNAc
# Procedure, shortened: as §1
# Neu5Gc(a2-3)Gal(b1-4)Glc = biological target: Neu5Gc(a2-3)Gal(b1-4)Glc
# Procedure, shortened: as §1
# [33] = biological target: Neu5Gc(a2-8)Neu5Ac(a2-3)Gal(b1-4)GlcNAc
# Procedure, shortened: as §1
# [34] = biological target: Neu5Gc(a2-8)Neu5Gc(a2-3)Gal(b1-4)GlcNAc(b1-3)Gal(b1-4)GlcNAc
# Procedure, shortened: as §1
binder,measurement,setting,value
B1,glycan array binding signal (z-score),[1],9.47
same,glycan array binding signal (z-score),[2],3.96
same,glycan array binding signal (z-score),[3],-0.063
same,glycan array binding signal (z-score),[4],-0.388
same,glycan array binding signal (z-score),[5],-0.74
same,glycan array binding signal (z-score),[6],0.349
same,glycan array binding signal (z-score),Gal(a1-3)Gal(b1-3)GlcNAc,3
same,glycan array binding signal (z-score),[7],6.06
same,glycan array binding signal (z-score),[8],-0.939
same,glycan array binding signal (z-score),[9],-0.411
same,glycan array binding signal (z-score),[10],0.433
same,glycan array binding signal (z-score),[11],-0.864
same,glycan array binding signal (z-score),[12],-0.993
same,glycan array binding signal (z-score),[13],3.5
same,glycan array binding signal (z-score),[14],-0.472
same,glycan array binding signal (z-score),[15],-0.464
same,glycan array binding signal (z-score),[16],-0.166
same,glycan array binding signal (z-score),Gal3S(b1-4)Glc6S,3.71
same,glycan array binding signal (z-score),[17],1.03
same,glycan array binding signal (z-score),Gal3S6S(b1-4)GlcNAc6S,4.08
same,glycan array binding signal (z-score),Gal6P(b1-4)GlcNAc,3.62
same,glycan array binding signal (z-score),Gal6S(b1-3)GlcNAc6S,3.2
same,glycan array binding signal (z-score),[18],0.28
same,glycan array binding signal (z-score),GalNAc(b1-4)Gal(b1-4)Glc,1.12
same,glycan array binding signal (z-score),[19],-0.598
same,glycan array binding signal (z-score),[20],-0.749
same,glycan array binding signal (z-score),[21],-0.215
same,glycan array binding signal (z-score),Neu5Ac(a2-3)Gal,0.604
same,glycan array binding signal (z-score),[22],3.51
same,glycan array binding signal (z-score),[23],-0.711
same,glycan array binding signal (z-score),[24],0.837
same,glycan array binding signal (z-score),[25],0.844
same,glycan array binding signal (z-score),[26],-0.342
same,glycan array binding signal (z-score),[27],-0.833
same,glycan array binding signal (z-score),[28],-0.707
same,glycan array binding signal (z-score),[29],4.45
same,glycan array binding signal (z-score),[30],-0.654
same,glycan array binding signal (z-score),[31],0.023
same,glycan array binding signal (z-score),[32],-0.366
same,glycan array binding signal (z-score),Neu5Gc(a2-3)Gal(b1-4)Glc,-0.112
same,glycan array binding signal (z-score),[33],-0.442
same,glycan array binding signal (z-score),[34],-0.34

# Source: the supplement of paper PMC8728848
